An excerpt weighted towards active compounds, which were near 3.4% of everything screened.
MITF TRPM1 HTS – activators of MITF-driven TRPM1 promoter activity in SK-MEL-5 cells; activation, % at 12.5 µM; SK-MEL-5 TRPM1-promoter luciferase, 24 h; % of positive control, neutral wells = 0; 0.75% of 300,000 active; AID 588334;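 active = mean activation of at least 80% with every replicate also reaching 80%; inconclusive = mean reaches 80% but some replicate falls short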;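 note: 0% = neutral control wells and 100% = parthenolide positive control wells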
HIV Env fusion – inhibitors of HIV Env-mediated cell fusion. HeLa-JRFL Env/CEM21 cell fusion, luciferase. inhibition, % at 12.3 µM. 1.1% of 360,000 active;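 active = mean replicate inhibition score of at least 50 and every replicate individually at or above 50; inconclusive = only one of the two criteria met; inactive = mean below 50 and not all replicates reaching 50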;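 note: 0% = plate neutral controls and 100% = maraviroc near 300 nM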
miR-122 sensor – blocks miR-122 activity in Huh7 sensor cells | Huh7 miR-122 Renilla luciferase sensor, 48 h; neutral wells = 0, positive control = 100 | activation (reporter increase), % at 12.5 µM | 0.3% of 340,000 active;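 active = mean replicate activation score at least 90 and every replicate individually at or above 90; inconclusive = only one of the two criteria met; inactive = neither criterion met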;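 note: higher luciferase means less miR-122 activity so hits act as miR-122 inhibitors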
esBAF inh – inhibitors of esBAF chromatin remodeling in mouse ES cells | Bmi1-luciferase knock-in reporter, 24 h; 100% = twice the neutral-well signal | reporter increase, % at 12.5 µM | AID 602393 | 2% of 350,000 active; in the data active = activation above about 40%; inconclusive = no clear call, values can overlap the other calls;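 note: 0% = median of the plate's neutral control wells and 100% = double that signal; a rise in the Bmi1 reporter signal indicates esBAF inhibition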
Wnt bcat act – Wnt/beta-catenin pathway activation. Wnt/beta-catenin reporter cell assay, activator, plate reader. activation, % at 9.35 µM. 1.2% of 300,000 active; in the data active = activation above about 30%, passing the limit was not always enough; inconclusive = no clear call, values can overlap the other calls;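 note: 0% = neutral control wells and 100% = positive control wells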
* hit, by the source's call; i = inactive; u = inconclusive; x = not tested or not shown; [ ] = another dose, or the depositor's remark.

SMILES	MITF TRPM1 HTS	HIV Env fusion	miR-122 sensor	esBAF inh	Wnt bcat act
CC(c1nc2ccccc2[nH]1)n1c(=O)c(-c2cccs2)nc2ccccc21 (configuration not stated)	x	23	x	x	-4
C[C@@H]1CN([C@H](C)CO)C(=O)c2cc(NC(=O)Nc3ccc4c(c3)OCO4)ccc2O[C@H]1CN(C)Cc1ccc(C(F)(F)F)cc1	x	16[16.7 µM]	-7[16.7 µM]	-6	x
COc1ccc(C(=O)C[n+]2cn(C(F)F)c3ccccc32)c(F)c1	13	-20	-2	52*	14
COC(=O)C1CCN(C(=O)C2CC(=O)N(c3ccc(C)c(Cl)c3)C2)CC1 (configuration not stated)	47	-7	-1	56*	17
COc1ccc2nc3oc(C(=O)N4CCCCC4)cc3cc2c1	84*	x	0	u	u
COc1cccc(-c2ccc3c(c2)[C@@H]2[C@@H](CCN2C(=O)NC2CCCC2)[C@@H](CO)N3C)c1	x	x	-1[16.7 µM]	5	x
CCCCc1nc2cc(C(=O)N3CCC(OCCOC)CC3)ccc2o1	26	-7	3	24	4
COc1ccc2nc(NC(=O)C3CCN(S(=O)(=O)c4cccc5nsnc45)CC3)sc2c1	-73	80*	15	-30	-13
C=CCn1c(COc2cccc(C)c2C)nnc1SCC(=O)N1CCN(c2ccccc2)CC1	-20	64*	x	x	0
Cc1cc(C)c(CN2CCN(C(=O)Cn3cnc4c(NCc5ccccc5)ncnc43)CC2)c(C)c1	-43	87*	-6	-13	-2
CC(C)[C@H](C)NC(=O)N(C)C[C@H]1OCc2ccccc2-c2ccccc2C(=O)N([C@@H](C)CO)C[C@@H]1C	x	56*[16.7 µM]	x	0	x
CCc1nc2ccc(C(=O)NCCN3CCNC3=O)cn2c1N(CC)Cc1cccc(Br)c1	x	72*	1	-3	-1
O=C(CSc1nc2ccccc2c(=O)n1CCCO)NCc1ccccc1	9	-40	6	0	-14
CO[C@H]1CN(C)C(=O)c2cc(NC(=O)C3CC3)ccc2OC[C@H](C)N(C(=O)c2cccnc2)C[C@@H]1C	x	-8[16.7 µM]	x	-10	x
C[C@@H]1CN([C@@H](C)CO)C(=O)c2cc(-c3ccncc3)cnc2O[C@H]1CN(C)C(=O)Cc1cccnc1	x	10[16.7 µM]	-5[16.7 µM]	-3	x
N#CC(Cc1cccc(CC(C#N)(c2ccccc2)c2ccccc2)c1)(c1ccccc1)c1ccccc1	7	57*	-1	7	-5
COc1nc(-c2ccccc2)ccc1-c1noc(-c2ccco2)n1	x	-124	1	76*	x
O=C(Cn1cnc2ccccc2c1=O)Nc1ccc2c(c1)OCO2	41	-13	-1	57*	15
COc1ccccc1NS(=O)(=O)c1cc(C(=O)NCc2ccco2)ccc1C	-10	-37	110*	8	x
NC(=O)c1ccc(NC(=O)C#Cc2ccccc2)cc1	-9	22	-15	32	41*
COc1ccc(C(O)c2nc(-c3ccc4ccccc4c3)cs2)cc1 (configuration not stated)	x	-36	-4	58*	1
C=CCN=C1NN=C(c2cc(C)n(CCOC)c2C)CS1	-19	75*	x	x	-9
C[C@H]1CN([C@@H](C)CO)C(=O)c2cc(NC(=O)NC3CCCCC3)ccc2O[C@H]1CN(C)Cc1ccncc1	x	1[16.7 µM]	20[16.7 µM]	0	x
C[C@@H]1CN([C@@H](C)CO)C(=O)c2cccc(NC(=O)c3ccncc3)c2O[C@@H]1CN(C)C(=O)NC1CCCCC1	x	-8[16.7 µM]	-3[16.7 µM]	-2	x
O=C(O)c1ccccc1COc1ccccc1Cl	-3	x	-1	10	3
SMILES	MITF TRPM1 HTS	HIV Env fusion	miR-122 sensor	esBAF inh	Wnt bcat act
O=C(C[C@H]1C=C[C@@H](NC(=O)C2CC2)[C@@H](CO)O1)Nc1ccccc1	x	-6[16.7 µM]	x	2	x
COc1ccc(NC(=O)N(C)C[C@H]2Oc3ccc(NC(=O)Nc4cccc5ccccc45)cc3C(=O)N([C@H](C)CO)C[C@H]2C)cc1	x	6[16.7 µM]	4[16.7 µM]	8	x
Cc1ccnc2nc(C(=O)Nc3ccc(S(=O)(=O)N4CCCC4)cc3)nn12	0	-10	-4	x	6
CCOC(=O)[C@]12CCCC=C1N(Cc1cccc3ccccc13)C(=O)[C@H](CC(=O)NCc1ccc(OC)c(OC)c1)C2	x	56*	x	x	-2
CC(=O)N1Cc2ccccc2CC1C(=O)N1CCN(c2ccccc2)CC1 (configuration not stated)	-5	13	-2	0	-2
COc1ccc(-c2cc(-c3ccccc3O)[nH]n2)cc1OC	x	i	6	87*	x
CCN(CC)CCn1c(SCC(=O)NCCC2=CCCCC2)nc2c(sc3ccccc32)c1=O	-14	21	x	x	2
COc1cccc(S(=O)(=O)N(C)C[C@@H]2Oc3ncc(C#Cc4ccc(C(F)(F)F)cc4)cc3C(=O)N([C@H](C)CO)C[C@@H]2C)c1	x	x	-24[16.7 µM]	-5	x
O=[N+]([O-])c1cccc(/C=C/c2ccccn2)c1	37	15	12	u	23
CCOc1ccc(S(=O)(=O)Nc2ccc(C(=O)NN)cc2)cc1	-1	14	-13	1	53*
COc1ccc(S(=O)(=O)Nc2ccc(-c3ccc4nnc(C)n4n3)cc2)c(OC)c1	-10	x	92*	-8	-1
CCOC(=O)C1CCN(Cc2nc3ccc([N+](=O)[O-])cc3c(=O)n2-c2ccc(OC)cc2OC)CC1	-1	-7	1	48*	13
O=C(Nc1ccn(-c2ccccc2)n1)c1ccccc1Br	66	-8	15	69*	u
COc1ccc(COC(=O)C2=C(C)NC(=O)NC2c2ccc(OC)cc2)cc1 (configuration not stated)	8	72*	-2	-12	-3
Cc1ccnc(NC(=O)c2cccc(S(=O)(=O)N3CCCc4ccccc43)c2)c1	88*	-25	1	x	30
Cc1csc(C(C#N)C(=O)c2cc3ccccc3o2)n1 (configuration not stated)	62	-142	x	46*	25
Cc1ccsc1/C=N/N1CCN(c2ccccc2)CC1	63	x	-3	49*	19
COc1ccc(-c2ccc(-c3noc(-c4ccccc4)n3)c(OC)n2)cc1	1	x	-3	-5	3
C[C@@H]1CN([C@H](C)CO)C(=O)c2cc(NC(=O)CCCN(C)C)ccc2O[C@@H](C)CCCCO[C@H]1CN(C)C(=O)Nc1cccc2ccccc12	x	11[16.7 µM]	-1[16.7 µM]	-1	x
Cc1ccc(-n2c(C)c(C)c3c(NCCCO)ncnc32)cc1	73	-19	8	59*	10
C[C@@H]1CCCCO[C@@H](CN(C)C(=O)CCCN(C)C)[C@@H](C)CN([C@@H](C)CO)C(=O)c2cc(NC(=O)C3CCCCC3)ccc2O1	x	17[16.7 µM]	20[16.7 µM]	-9	x

Screening results from PubChem.
